This is an account of results in PubChem BioAssay (NCATS).

A short description of test [1]: Quantitative High-Throughput drug screen in 47 multiple myeloma cell lines against the NCATS MIPE library collection: JIM1_ECACC cell viability assay (AID 1918964). The procedure, abridged: (§1)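 Relative luminescence from CellTiter-Glo served as the viability signal, referenced to DMSO-treated (100%) and cell-free medium (0%) controls. Treatment lasted 48 hours at 37C with 500 cells per well.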

Test [2] is described as follows: Quantitative High-Throughput drug screen in 47 multiple myeloma cell lines against the NCATS MIPE library collection: INA6_PLB cell viability assay (AID 1918965; further: nearly all actives have a fitted effect of over 55% in size). An outline of the steps:
(§2)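 Steps: seed 500 cells per well; pin-transfer MIPE 4.0 library; incubate 48 h at 37C, 5% CO2, humidified; add CellTiter-Glo, 5 min room temperature; read luminescence.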

A short description of test [3]: Quantitative High-Throughput drug screen in 47 multiple myeloma cell lines against the NCATS MIPE library collection: H1112_PLB cell viability assay (AID 1918967; further: nearly all actives have a fitted effect of over 30% in size). The procedure, abridged:
as §1

A short description of test [4]: Quantitative High-Throughput drug screen in 47 multiple myeloma cell lines against the NCATS MIPE library collection: KMS27_JCRB cell viability assay (AID 1918970). Further: nearly all actives have a fitted effect of over 30% in size. Particulars: KMS27 myeloma cells, CellTiter-Glo ATP viability, 48 h; viability (% of DMSO): at 45.8 µM (top of the series). An outline of the steps: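 Myeloma cells (500 per well) were exposed to MIPE 4.0 compounds for 48 h at 37 °C, 5% CO2; viability was read as ATP luminescence with CellTiter-Glo, normalized to DMSO-only (100%) and media-only (0%) wells.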

Test [5] can be described thus: Quantitative High-Throughput drug screen in 47 multiple myeloma cell lines against the NCATS MIPE library collection: KMS12PE_JCRB cell viability assay (AID 1918972). Further: nearly all actives have a fitted effect of over 30% in size. An outline of the steps: as §2
Test [6] in a line: Quantitative High-Throughput drug screen in 47 multiple myeloma cell lines against the NCATS MIPE library collection: JIM3_ECACC cell viability assay (AID 1918963; further: nearly all actives have a fitted effect of over 35% in size). The procedure, abridged: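 Luminescent ATP measurement with CellTiter-Glo gives viability, scaled between DMSO-only wells (100%) and media-only wells (0%). Cells, 500 per well, faced library compounds for 48 hours at 37C.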

A short description of test [7]: Quantitative High-Throughput drug screen in 47 multiple myeloma cell lines against the NCATS MIPE library collection: Karpas25_ECACC cell viability assay (AID 1918968; further: nearly all actives have a fitted effect of over 35% in size). An outline of the steps:
as §1

A short description of test [8]: Quantitative High-Throughput drug screen in 47 multiple myeloma cell lines against the NCATS MIPE library collection: KMS12BM_JCRB cell viability assay (AID 1918971). Further: nearly all actives have a fitted effect of over 35% in size. An outline of the steps: as §1
A short description of test [9]: Quantitative High-Throughput drug screen in 47 multiple myeloma cell lines against the NCATS MIPE library collection: JJN3_DSMZ cell viability assay (AID 1918966; further: nearly all actives have a fitted effect of over 50% in size). The procedure, abridged:
as §1

Records with an inconclusive call do not appear. Calls of active or inactive are those of the source. The call rests on the fitted dose curve; in most records, active means well fitted curve in the direction sought with a large enough effect; inconclusive means small, poorly fitted or top-dose-only effect, or another doubt; inactive means no such curve, though single readings can be large; an effect the other way counts as inactive or inconclusive.
Potency means the concentration at half of the fitted maximal effect.

With `CC(C)c1onc(-c2c(Cl)cccc2Cl)c1COc1ccc(C=Cc2cccc(C(=O)O)c2)c(Cl)c1`, the Potency result in test [1], in test [2], in [3], in test [4] and in test [5] was “inactive” throughout.

With `COc1cc(F)c(C(C)C)cc1-c1ccc(C(F)(F)F)cc1CN1C(=O)O[C@H](c2cc(C(F)(F)F)cc(C(F)(F)F)c2)[C@@H]1C`, the Potency entry in test [6], in test [3], in [7], in [4] and in test [5] was “inactive” in each case. The Potency in test [8] is 3.32 µM (active).

Regarding `CCCCOCCOc1nc(-c2ccc(C(=O)O)c(F)c2)sc1C`, the Potency is 0.372 µM (active) in test [6] and 0.418 µM (active) in test [8]. Further, the Potency result in test [3], in test [4] and in [5] was “inactive” throughout.

On to `Cc1c(-c2cccc3c(CCCOc4cccc5ccccc45)c(C(=O)O)n(Cc4cccnc4)c23)c(COc2ccc(N3CCN([S+](=O)([O-])N(C)C)CC3)cc2)nn1C`, for which the Potency entry in [1], in test [4] and in test [5] was “inactive” each time. The Potency in test [2] is 16.6 µM (active); in test [9] it was 23.5 µM (active); in [3] it was 20.9 µM (active); in test [7], 20.9 µM (active); in test [8] it was 23.5 µM (active).

Consider `CCCCCCOC(=O)N=C(N)c1ccc(NCc2nc3cc(C(=O)N(CCC(=O)OCC)c4ccccn4)ccc3n2C)cc1`, for which the Potency in [1] was 8.33 µM (active); in test [2], 16.6 µM (active); in [9], 18.7 µM (active); in test [4], 11.8 µM (active); in test [8], 16.6 µM (active); in test [5], 18.7 µM (active).

Turning to `Oc1cc(O)cc(C=Cc2ccc(O)c(O)c2)c1`, the Potency was 16.6 µM (active) in [1]; 2.96 µM (active) in test [2]; 16.6 µM (active) in test [9]; 13.2 µM (active) in test [3]; 7.43 µM (active) in test [7]; 18.7 µM (active) in test [4]. In addition, the Potency in test [5] was 18.7 µM (active).

Consider `C[C@@H]1CCO[C@H]2Cn3cc(C(=O)NCc4ccc(F)cc4F)c(=O)c(O)c3C(=O)N12`, for which the Potency in test [1] is 23.5 µM (active); in test [2], 20.9 µM (active); in test [7], 18.7 µM (active); in test [8], 20.9 µM (active). Also, the Potency entry in [3], in [4] and in test [5] was “inactive” each time.

On to `CNC(=O)c1cc(COc2nnc(Nc3ccc(Cl)cc3)c3ccoc23)ccn1`, for which the Potency result in test [1], in test [3], in [7] and in test [4] was “inactive” in each case. Moreover, the Potency in [2] was 13.2 µM (active); in test [9], 29.6 µM (active); in test [8] it was 26.4 µM (active); in test [5] it was 6.62 µM (active).

`Cn1c(=O)c(Oc2ccc(F)cc2F)cc2cnc(NC3CCOCC3)nc21`: the Potency entry in test [6], in test [3] and in [4] was “inactive” each time. In addition, the Potency in test [8] is 16.6 µM (active).

Take `CC(C)(F)C[C@H](N[C@@H](c1ccc(-c2ccc(S(C)(=O)=O)cc2)cc1)C(F)(F)F)C(=O)NC1(C#N)CC1`: in [6], the Potency is 0.0833 µM (active). In addition, the Potency result in test [3], in test [7] and in test [4] was “inactive” each time.

Turning to `CCN1CCN(c2ccc(Nc3cc(N(C)C(=O)Nc4c(Cl)c(OC)cc(OC)c4Cl)ncn3)cc2)CC1`, the Potency entry in [6], in test [3] and in test [4] was “inactive” throughout. Moreover, the Potency in test [7] is 18.7 µM (active); in test [8] it was 16.6 µM (active).

Turning to `Cc1cc(NC(=O)Nc2ccc(N(C)C)cc2)c2cc(F)cc(F)c2n1`, the Potency entry in test [6] and in test [4] was “inactive” each time. The Potency was 3.72 µM (active) in test [7] and 1.66 µM (active) in [5].

Turning to `O=C(Nc1cccc(C(F)(F)F)c1)Nc1cc(S(=O)(=O)NC2CC2)ccc1-c1ccsc1`, the Potency in [6] was 23.5 µM (active); in test [7], 26.4 µM (active). Besides, the Potency result in test [5] is “inactive”.

As to `CC(C)C[C@@H](C(=O)N[C@H](C(=O)OC1CCCC1)c1ccccc1)[C@H](O)C(=O)NO`, the Potency in test [6] is 5.26 µM (active); in test [7], 20.9 µM (active); in test [4], 2.64 µM (active); in [8] it was 18.7 µM (active); in test [5], 2.09 µM (active).

On to `COc1ccc(Cn2ccc3ccc(C(=O)NO)cc32)cc1`, for which the Potency result in test [1] and in test [3] was “inactive” throughout. Further, the Potency in test [2] was 13.2 µM (active); in [9] it was 11.8 µM (active); in test [7], 16.6 µM (active); in test [5] it was 16.6 µM (active).

Regarding `Oc1ccc(C=Cc2cc(O)cc(O)c2)cc1`, the Potency result in [1], in [4] and in test [5] was “inactive” each time. The Potency in test [2] was 16.6 µM (active); in test [7], 18.7 µM (active); in [8] it was 33.2 µM (active).

On to `OC[C@H]1O[C@@H](OCCc2ccc(O)cc2)[C@H](O)[C@@H](O)[C@H]1O`, for which the Potency result in [6], in test [4], in [8] and in test [5] was “inactive” throughout.

Regarding `Cn1cc(-c2ccc3nnc(Sc4ccc5ncccc5c4)n3n2)cn1`, the Potency entry in test [6], in [3] and in test [4] was “inactive” each time. The Potency in [5] is 5.26 µM (active).

For `CNc1nc(Nc2ccc(C(=O)N3CCOCC3)cc2OC)ncc1Cl`, the Potency in test [6] is 20.9 µM (active); in test [8], 14.8 µM (active). The Potency entry in test [3], in [7] and in test [5] was “inactive” in each case.
